High-throughput results as filed in PubChem BioAssay.
Shown are actives, neighbours in structure and some others; about 2.9% of the full set was active somewhere.
RAM network inh: inhibitors of the yeast RAM network, primary screen, dse1pr::URA3 reporter, 5-FOA selection; AID 868, 2007; 190,000 compounds, 1.8% hits; inhibition, % at 50 µM; S. cerevisiae dse1pr::URA3 reporter, 5-FOA growth OD615, 2 d; analog-sensitive cbk1-as2 kinase mutant strain;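 active = inhibition above a set limit, 3 SD over mean compound inhibition, cut at about 8.4% in these data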;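 also: inhibition rescues growth on 5-FOA so higher OD means more RAM inhibition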
PG9 binder: binders of HIV-1 gp120 antibody PG9, primary screen, biochemical, TR-FRET. HIV-1 gp120 / PG9 antibody interaction. TR-FRET gp120-PG9 antibody binding. inhibition, % at 6.7 µM. 360,000 compounds, 0.43% hits. AID 624416, 2012; in the data active = inhibition above about 8.5%
PGE2 EP2 inh: human EP2 receptor antagonists, primary screen, TR-FRET cAMP, C6 glioma cells. AID 1422, 2008. Prostaglandin E2 receptor EP2 subtype (Homo sapiens), P43116. inhibition, % at 25 µM. C6 glioma cells expressing human EP2; cells stimulated with saturating PGE2. 260,000 compounds, 0.52% hits;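 active = percent inhibition above 40 after rounding to a whole number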;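 also: rat C6 glioma host cells with rolipram phosphodiesterase inhibitor present; the protocol text gives 20 µM as final concentration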
NR1D1 modulator: modulators of Rev-erb alpha DNA binding, primary screen, biochemical, FITC-DNA, fluorescence polarization, uHTS. AID 1259318, 2017. Rev-erbα–FITC-DNA binding, 90 min. activity, % at 10 µM. 370,000 compounds, 0.79% hits;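 active = activity above about 14%, limit read from the data; passing the limit was not always enough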
Target sequence (P20393 whole entry, looked up): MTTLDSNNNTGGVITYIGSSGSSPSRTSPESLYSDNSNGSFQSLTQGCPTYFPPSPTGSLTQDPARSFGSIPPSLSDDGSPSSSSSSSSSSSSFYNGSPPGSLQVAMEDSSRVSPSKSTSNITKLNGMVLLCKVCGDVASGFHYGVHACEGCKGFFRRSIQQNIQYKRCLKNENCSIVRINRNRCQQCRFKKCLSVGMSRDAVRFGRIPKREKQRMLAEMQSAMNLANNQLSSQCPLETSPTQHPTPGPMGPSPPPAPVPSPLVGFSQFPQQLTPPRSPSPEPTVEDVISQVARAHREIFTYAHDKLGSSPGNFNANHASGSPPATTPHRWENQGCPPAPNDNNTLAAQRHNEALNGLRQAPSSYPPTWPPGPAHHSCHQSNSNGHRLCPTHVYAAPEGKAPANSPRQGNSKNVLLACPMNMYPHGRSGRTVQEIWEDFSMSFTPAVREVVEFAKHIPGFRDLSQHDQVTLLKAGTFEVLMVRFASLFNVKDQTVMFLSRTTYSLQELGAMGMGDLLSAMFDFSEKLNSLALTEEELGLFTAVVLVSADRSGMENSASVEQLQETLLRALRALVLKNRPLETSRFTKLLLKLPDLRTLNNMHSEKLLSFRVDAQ
EP2 modulator: EP2 receptor modulators, cAMP readout, primary screen, cell-based, HTRF cAMP, PGE2 stimulation; Prostaglandin E2 receptor EP2 subtype (Homo sapiens), P43116; EP2-expressing cells, cAMP HTRF FRET, PGE2 co-stimulation; induction, % at 25 µM; 260,000 compounds, 0.83% hits; AID 940, 2007;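 active = compounds whose cAMP rise, as percent of the full-agonist control response, exceeds 60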;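 also: rat C6 glioma line stably carrying human EP2 under a CMV promoter; the protocol text gives 20 µM as final concentration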
SKN-1 block: suppressors of acrylamide-induced Pgst-4::GFP reporter in worms, primary screen, SKN-1 inhibitor project, whole organism, uHTS, GFP/RFP fluorescence ratio, strain VP596; C. elegans VP596 Pgst-4::GFP/RFP ratio, 24 h; AID 624304, 2012; inhibition, % at 21.8 µM; 360,000 compounds, 0.49% hits;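 active = interference check ratio from 0.5 to 1.5 plus GFP to RFP signal ratio inhibition reaching or exceeding a fixed threshold, cut at about 30% in these data, passing the limit was not always enough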
Large screens that a line does not name were inactive.

CC1CCc2c(sc3ncn(C4CCN(C(=O)c5ccncc5)CC4)c(=O)c23)C1 (configuration not stated)	none (no result: RAM network inh, PG9 binder, NR1D1 modulator, SKN-1 block)
O=C(CSc1ncnc2c1cnn2-c1ccccc1)N1c2ccccc2Sc2ccccc21	none (no result: RAM network inh, PG9 binder, NR1D1 modulator, SKN-1 block)
CCC(=O)Nc1cc(C(=O)OCC(=O)c2cccs2)ccc1C	none (no result: RAM network inh, PG9 binder, NR1D1 modulator, SKN-1 block)
O=C(Nc1ccc(Cl)cc1)Nc1cc(S(=O)(=O)N2CCOCC2)ccc1N1CCCC1	RAM network inh 9.3
CC(=O)N(/N=C1\Sc2ccccc2C1=O)c1ccccc1C	SKN-1 block 40 (no result: EP2 modulator)
COc1ccc(CNC(=O)C(c2ccc(C)cc2)N(Cc2cccs2)C(=O)c2ccc3c(c2)OCCO3)cc1 (configuration not stated)	RAM network inh 8.7
COc1ccc(C2(c3ccc(OC)cc3)NC(=O)N(CC(=O)NC3CCS(=O)(=O)C3)C2=O)cc1 (configuration not stated)	SKN-1 block 40 (no result: RAM network inh, PGE2 EP2 inh, EP2 modulator)
Cn1nc(N)c2c(-c3ccc(Cl)cc3)c(C#N)c(N)nc21	none
COc1ccc(NC(=O)CCC(=O)N(Cc2ccc(OC)c(OC)c2)c2nccs2)cc1	RAM network inh 10.4
Cc1nn(CC(=O)NCCc2ccc(F)cc2)c(=O)c2cc3occc3n12	none (no result: RAM network inh, PG9 binder, NR1D1 modulator, SKN-1 block)
Fc1ccc(-c2nc(-c3cccs3)no2)cc1	SKN-1 block 51 (no result: RAM network inh)
CC(C)C(c1nnnn1Cc1ccc2c(c1)OCO2)N1CCN(c2ccccc2F)CC1 (configuration not stated)	none (no result: RAM network inh, PG9 binder, NR1D1 modulator, SKN-1 block)
Cc1ccc(C2=NOC(=O)/C2=C\C=C\c2ccccc2)cc1	PGE2 EP2 inh 98
Cc1ccccc1OCC(=O)N1N=C(C(F)(F)F)CC1(O)C(C)(C)C (configuration not stated)	RAM network inh 9.2
O=C(/C=C/c1ccc(Cl)cc1Cl)NC(=S)Nc1ccc(CN2CCOCC2)cc1	none
N=c1sc2ccccc2n1-c1ccccc1	EP2 modulator 61.0 (no result: PG9 binder)
O=C(Nc1ccccc1)OCc1cnc(Cl)s1	none
COc1ccccc1CN(Cc1cc2cc(C)ccc2[nH]c1=O)Cc1nnnn1C1CCCC1	EP2 modulator 65 (no result: RAM network inh, PG9 binder, NR1D1 modulator, SKN-1 block)
CCN(CC)S(=O)(=O)c1cccc(-c2nnc(-c3ccc(C)cc3)o2)c1	none
CC(C)NC(=O)Cn1c(-c2cccs2)cc2cccnc21	none (no result: RAM network inh, PG9 binder, NR1D1 modulator, SKN-1 block)
CCc1ccc(NCc2nc(-c3ccccc3)no2)cc1	SKN-1 block 42
C=CCn1c(SCc2csc(C)n2)nc2sc3c(c2c1=O)CCCC3	RAM network inh 9.3 (no result: PGE2 EP2 inh)
COc1ccc(CCNc2ccc(S(=O)(=O)N3CCCC3)cc2[N+](=O)[O-])cc1	RAM network inh 10.9
COc1cccc2c1c(NC(=O)c1cc(C)on1)nn2C	none (no result: RAM network inh)
Nc1cc(-c2cccs2)nn(CC(=O)NCc2cccc(F)c2)c1=O	none (no result: RAM network inh, PG9 binder, NR1D1 modulator, SKN-1 block)
Cn1c(=O)c2[nH]c(CS(=O)(=O)Cc3nc4c([nH]3)c(=O)n(C)c(=O)n4C)nc2n(C)c1=O	PGE2 EP2 inh 50.4 (no result: RAM network inh, PG9 binder, NR1D1 modulator, SKN-1 block)
COc1ccc2c(c1OC)CN1CCc3cc4c(cc3[C@@H]1[C@@H]2O)OCO4	none (no result: PG9 binder, NR1D1 modulator)
C/C(=N\Nc1nc(N2CCCCC2)nc(N2CCOCC2)n1)c1ccccc1O	EP2 modulator 64
CC1=CC2=NC(=O)/C(=C\c3cccn3CCOc3cccc(C)c3)C(=N)N2O1	RAM network inh 9.3
